Compounds with a hit are over-represented: about 19% of the library has one in this group of screens.
IL1B secr inh – inflammasome signaling inhibition, IL-1 beta readout; THP-1 LPS/ATP IL-1B secretion, AlphaLISA, 16 h; hits give low values; activity change, % at 57.5 µM; 360,000 tested, 4.7% active; AID 743279; in the data active means activity change below about -50%; inconclusive means mostly about -30% to -49%
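Secreted IL-1B measured by AlphaLISA bead assay after 16 h compound exposure of THP-1 cells; compounds (final up to 57.5 uM) added 1 h before LPS (250 ng/mL) and ATP (1.25 mM) stimulation; lower signal means less secretion.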
HT1080-NT tox – kills 2HG-producing HT-1080-NT fibrosarcoma cells. 360,000 tested, 1.6% active. Potency, µM (doses to about 46.1 µM), for inactives: top-dose activity, negative = less viability, hits mostly cytotoxic. HT-1080-NT fibrosarcoma viability, CellTiter-Glo ATP luminescence, 48 h;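 further: NT is the 2HG producing partner of a matched IDH1 knockdown line; potency means the concentration at half of the fitted maximal effect; 0% = DMSO-treated cells and -100% = media-only wells without cells; nearly all actives have a fitted effect of over 55% in size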
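HT-1080-NT; 750 cells/well; 5% FBS RPMI; 48 h compound, 37 degrees C; CellTiter-Glo luminescence; curve fitting and curve-class assignment.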
HT1080 IDH1KD tx – HT-1080 IDH1 knockdown cell toxicity (counter line); HT-1080 IDH1 knockdown viability, ATP luminescence, 48 h; Potency, µM (series often up to 46.1 µM), without a hit: top-dose activity, negative = toxicity, usual class: cytotoxic; 360,000 tested, 2% active;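 further: potency means the concentration at half of the fitted maximal effect; 0% = DMSO wells and -100% = cell-free medium wells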
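Assay cells: HT-1080 with IDH1 knockdown, 750 per well, RPMI/5% FBS. Exposure: 48 h at 37 °C following 2 h pre-incubation. Read: CellTiter-Glo luminescence; fitted concentration-response, curve class assigned.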
TDP1 cell CPT – growth inhibition of DT40 Tdp1-/-;hTDP1 cells with camptothecin (screen for TDP1 inhibitors) | chicken DT40 Tdp1-/-;hTDP1 cells + 20 nM CPT, ATP luminescence, 48 h | Potency, µM (top dose mostly 46.2 µM), inactives show at the highest dose activity change, negative = growth inhibition, hits mostly inhibitors | AID 686979 | 420,000 tested, 12% active; further: potency means the concentration at half of the fitted maximal effect; nearly all actives have a fitted effect of over 55% in size
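Cell growth measured by CellTiter-Glo luminescence after a minimum 48 h, 37 C compound exposure with 20 nM CPT in Tdp1-knockout DT40 cells stably expressing hTDP1, seeded 400/well; qHTS titration format.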
TDP1 cell noCPT – qHTS for Inhibitors of human tyrosyl-DNA phosphodiesterase 1 (TDP1): qHTS in cells in absence of CPT; DT40 Tdp1-/- hTDP1 cells, no CPT, ATP luminescence, 48 h; 420,000 tested, 15% active; AID 686978, 2013; Potency, µM (highest dose often 46.2 µM), for inactives: top-dose activity change, negative = growth inhibition, hits mostly inhibitors; further: potency means the concentration at half of the fitted maximal effect; nearly all actives have a fitted effect of over 55% in size
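A cellular qHTS used chicken DT40 cells lacking endogenous Tdp1 but carrying stably transfected human TDP1. Compounds were applied without camptothecin, and cell growth kinetics were judged by ATP-dependent luminescence after ≥48 hr.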
* hit, by the source's call; [ ] = dose if it differs, or a comment. Unless noted, the call rests on the fitted dose curve; in most records, active means well fitted curve in the direction sought with a large enough effect; inconclusive means small, poorly fitted or top-dose-only effect, or another doubt; inactive means no such curve, though single readings can be large; an effect the other way counts as inactive or inconclusive. Unless noted, on the % scale 0 is the no-effect control and ±100 the full control effect.

Results for Cc1cccc(C)c1-n1c(C)nn(Cc2ccc([N+](=O)[O-])cc2)c1=O ?
IL1B secr inh: 5; HT1080-NT tox: 9%; HT1080 IDH1KD tx: 1%; TDP1 cell CPT: -3%; TDP1 cell noCPT: inconclusive

What do the screens show for `CNc1nc(NCc2cccc(OC)c2)c2sccc2n1`?
IL1B secr inh: 50; HT1080-NT tox: -20%; HT1080 IDH1KD tx: inconclusive; TDP1 cell CPT: 7.3µM*; TDP1 cell noCPT: 10µM*

How did C=CCn1c(-c2ccc(OC)cc2)nc2ccccc21 do in these assays?
IL1B secr inh: -7; HT1080-NT tox: -18%; HT1080 IDH1KD tx: -15%; TDP1 cell CPT: 18µM*; TDP1 cell noCPT: 9.2µM*

How did CC1(C(=O)Nc2ccc3c(c2)OCO3)CCN1C(=O)Cc1ccc(-c2ccccc2)cc1 (centres undefined) do in these assays?
IL1B secr inh: -28; HT1080-NT tox: inconclusive; HT1080 IDH1KD tx: inconclusive; TDP1 cell CPT: 7.3µM*; TDP1 cell noCPT: 4.6µM*

What do the screens show for `O=c1[nH]cnc(O)c1C(c1ccc([N+](=O)[O-])cc1)c1c(O)nc[nH]c1=O`?
IL1B secr inh: -12; HT1080-NT tox: -5%; HT1080 IDH1KD tx: -2%; TDP1 cell CPT: -13%; TDP1 cell noCPT: -3%

Results for Cc1cc(C)c(S(=O)(=O)NCC2CCC(C(=O)NCCCN3CCC(C)CC3)CC2)c(C)c1 (centres undefined) ?
IL1B secr inh: -21; HT1080-NT tox: inconclusive; HT1080 IDH1KD tx: inconclusive; TDP1 cell CPT: inconclusive; TDP1 cell noCPT: inconclusive

What do the screens show for `CC1CN(C(=O)/C=C/c2ccccc2[N+](=O)[O-])CC(C)O1` (centres undefined)?
IL1B secr inh: 4; HT1080-NT tox: 13%; HT1080 IDH1KD tx: 16%; TDP1 cell CPT: -3%; TDP1 cell noCPT: -3%

What do the screens show for `COCc1ccc(C(=O)N2CCCC(Nc3ccc(C(C)C)cc3)C2)s1` (centres undefined)?
IL1B secr inh: 0; HT1080-NT tox: -1%; HT1080 IDH1KD tx: -17%; TDP1 cell CPT: inconclusive; TDP1 cell noCPT: inconclusive

How did N/C(Cc1ccc(Cl)cc1)=N\OC(=O)CCc1ccccc1 do in these assays?
IL1B secr inh: 6; HT1080-NT tox: 5%; HT1080 IDH1KD tx: 11%; TDP1 cell CPT: -21%; TDP1 cell noCPT: inconclusive

Results for Cc1cc(Br)ccc1NC(=O)CSc1c2c(nc3ccccc13)CCC2 ?
TDP1 cell CPT: 15µM*; TDP1 cell noCPT: 12µM*

What do the screens show for `O=C(NCCN1Cc2ccccc2OC(c2ccccc2F)C1)c1cncs1` (centres undefined)?
TDP1 cell CPT: -2%[9.04 µM]; TDP1 cell noCPT: inconclusive

What do the screens show for `CCOC(=O)N1CCN(c2c(NCc3ccccc3Cl)c(=O)c2=O)CC1`?
IL1B secr inh: 3; HT1080-NT tox: inconclusive; HT1080 IDH1KD tx: -29%; TDP1 cell CPT: 18µM*; TDP1 cell noCPT: 29µM*

How did Cc1ccc(C)c(N2CCN(CCCNC(=O)Cn3cccc3C(=O)c3ccccc3)CC2)c1 do in these assays?
IL1B secr inh: -23; HT1080-NT tox: 2%; HT1080 IDH1KD tx: 8%; TDP1 cell CPT: 5.2µM*; TDP1 cell noCPT: 5.2µM*

What do the screens show for `CC(C)c1cccc(-c2csc(C(C)(O)c3cccc(F)c3)n2)c1` (centres undefined)?
IL1B secr inh: -21; HT1080-NT tox: -5%; HT1080 IDH1KD tx: inconclusive; TDP1 cell CPT: 21µM*; TDP1 cell noCPT: inconclusive

What do the screens show for `COc1cc(CN2C(=O)C(Cc3ccccc3)ON=C2c2ncccc2C)cc(OC)c1` (centres undefined)?
IL1B secr inh: 25; HT1080-NT tox: 0%; HT1080 IDH1KD tx: 1%; TDP1 cell CPT: inconclusive; TDP1 cell noCPT: inconclusive

Results for Cc1ccc2nc(NC(=O)C3CCN(S(=O)(=O)c4cccs4)CC3)sc2c1 ?
IL1B secr inh: -76*; HT1080-NT tox: inconclusive; HT1080 IDH1KD tx: inconclusive; TDP1 cell CPT: 23µM*; TDP1 cell noCPT: 16µM*

Results for CCOC(=O)c1cnc(-n2nc(C)cc2C)nc1NC1CCCC1 ?
IL1B secr inh: 24; HT1080-NT tox: inconclusive; HT1080 IDH1KD tx: inconclusive; TDP1 cell CPT: 1.3µM*; TDP1 cell noCPT: 1.3µM*

Results for CC(=O)c1c(C)[nH]c(C(=O)CN(C)CC(=O)Nc2ccccc2Cl)c1C ?
IL1B secr inh: -9; HT1080-NT tox: -14%; HT1080 IDH1KD tx: -15%; TDP1 cell CPT: inconclusive; TDP1 cell noCPT: 21µM*

How did CCN1C(=O)[C@@H]2[C@@H](c3ccc(-c4ccc(C(C)=O)cc4)c(OC)c3)N3CCCC[C@@]3(C(=O)OC)[C@@H]2C1=O do in these assays?
IL1B secr inh: -4; HT1080-NT tox: 7%; HT1080 IDH1KD tx: 6%; TDP1 cell CPT: inconclusive; TDP1 cell noCPT: 15µM*

Results for Cc1c(C(=O)NCc2ccccc2Cl)sc2nc3n(c(=O)c12)CCCC3 ?
TDP1 cell CPT: inconclusive; TDP1 cell noCPT: 23µM*

What do the screens show for `CCOc1ccc(NC(=O)c2cc(=O)[nH]c3ccccc23)cc1`?
IL1B secr inh: 7; HT1080-NT tox: -6%; HT1080 IDH1KD tx: -5%; TDP1 cell CPT: inconclusive; TDP1 cell noCPT: 0%

What do the screens show for `O=C(CNc1cccc(S(=O)(=O)N2CCCCC2)c1)Nc1cccc(F)c1`?
IL1B secr inh: -5; HT1080-NT tox: inconclusive; HT1080 IDH1KD tx: -15%; TDP1 cell CPT: -27%; TDP1 cell noCPT: inconclusive

What do the screens show for `CCN(c1cccc(C)c1)S(=O)(=O)c1cc2c3c(c1)CCC(=O)N3CCC2`?
IL1B secr inh: -2; HT1080-NT tox: -10%; HT1080 IDH1KD tx: -1%; TDP1 cell CPT: inconclusive; TDP1 cell noCPT: inconclusive

How did CC(=O)N1c2ccc(S(=O)(=O)N3CCCC3C(=O)NCc3ccc(Cl)cc3)cc2CC1C (centres undefined) do in these assays?
IL1B secr inh: -7; HT1080-NT tox: -8%; HT1080 IDH1KD tx: -13%; TDP1 cell CPT: 21µM*; TDP1 cell noCPT: inconclusive

Results for O=C(COc1ccccc1Cl)N(Cc1ccco1)C1CCS(=O)(=O)C1 (centres undefined) ?
IL1B secr inh: -8; HT1080-NT tox: 3%; HT1080 IDH1KD tx: 7%; TDP1 cell CPT: -2%; TDP1 cell noCPT: -1%

What do the screens show for `O=S(=O)(c1ccc(Cl)cc1)N1CCC(c2nc3ccccc3[nH]2)CC1`?
IL1B secr inh: 3; HT1080-NT tox: -14%; HT1080 IDH1KD tx: inconclusive; TDP1 cell CPT: inconclusive; TDP1 cell noCPT: 12µM*

How did COc1ccc(-n2nc(C(=O)Nc3ccc(Br)cc3C)c3c4ccccc4n(C)c3c2=O)cc1 do in these assays?
TDP1 cell CPT: -8%; TDP1 cell noCPT: -10%

What do the screens show for `C[C@@H]1CCCCO[C@H](CN(C)Cc2ccc(C(=O)O)cc2)[C@@H](C)CN([C@H](C)CO)C(=O)c2cc(N(C)C)ccc2O1`?
IL1B secr inh: -6; HT1080-NT tox: 1%; HT1080 IDH1KD tx: 0%; TDP1 cell CPT: -17%; TDP1 cell noCPT: -8%

Compound activity as filed in PubChem BioAssay.
